Results taken from the supplement of paper PMC7156485.
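Throughout, for H1.0 immunofluorescence intensity relative to DMSO: TDF is a line of transformed human dermal fibroblasts of mesenchymal origin.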
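Throughout, for cell number relative to DMSO: TDF denotes transformed human dermal fibroblasts of mesenchymal origin.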

The compounds below were run on TDF (assay: cell number relative to DMSO (% of DMSO); higher = more cells (less growth inhibition / toxicity)). Details: concentration: 10 µM; 24 h.
Summary of the method: (§1)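 Treatment: HCC1569 and TDF cells, 800 per well in 384-well plates with RPMI and 10% FBS, were given compounds at 10 µM for 24 h at 37 °C, in triplicate. Readout: after 3.7% formaldehyde fixation, cells were stained with a rabbit anti-H1.0 antibody, an AlexaFluor 647 secondary and DAPI. Reported values are H1.0 nuclear intensity or cell number as percent of the plate control, taken as the median of replicates, with positional smoothing for HCC1569.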
Compound `COc1ccc(/C=C\c2cc(OC)c(OC)c(OC)c2)cc1O` [2-methoxy-5-[(Z)-2-(3,4,5-trimethoxyphenyl)ethenyl]phenol] has a cell number of 11.5. `CCN(CC)CCOC(=O)C1(C2CCCCC2)CCCCC1.Cl` [Dicyclomine hydrochloride] showed a cell number of 96.7. Compound `CCn1cc(C(=O)O)c(=O)c2ccc(C)nc21` [Nalidixic acid] has a cell number of 98.7. `Cc1scc2c1N(C(=O)CN1CCN(C)CC1)c1ccccc1NC2=O.Cl.Cl` [Telenzepine.2HCl] was tested, and the cell number was 99.1. With `OCC1OC(n2cnc3c(Nc4ccccc4)ncnc32)C(O)C1O` (centres undefined) [N6-Phenyladenosine] the cell number was 118.

The compounds below were run on TDF (assay: H1.0 immunofluorescence intensity relative to DMSO (% of DMSO); higher = stronger H1.0 induction, active = 120 or more). Details: concentration: 10 µM; 24 h.
Summary of the method: as §1
In the case of `CCCCCCCCCCCCCCCC(=O)NCCO` [Palmitylethanolamide], the H1.0 immunofluorescence intensity is reported as 96.8 (inactive). In the case of `O=C(O)C=Cc1cnc[nH]1` [4-Imidazoleacrylic acid], the H1.0 immunofluorescence intensity is reported as 97.2 (inactive). With `C[n+]1cccc(C(=O)O)c1.[Cl-]` the H1.0 immunofluorescence intensity was 101 (inactive). For `COC1(C2=NCCN2)COc2ccccc2O1.Cl` (centres undefined), the H1.0 immunofluorescence intensity was 89.4 (inactive). In the case of `O=Nc1ccc2oc(=O)ccc2c1` [6-Nitroso-1,2-benzopyrone], the H1.0 immunofluorescence intensity is reported as 92.2 (inactive). With `Cn1ccnc1` [1-Methylimidazole] the H1.0 immunofluorescence intensity was 97.4 (inactive). With `OCCN1CCN(CCCN2c3ccccc3Sc3ccc(Cl)cc32)CC1` [Perphenazine] the H1.0 immunofluorescence intensity was 116 (inactive). `CC(C)NCC(O)COc1ccc(CC(N)=O)cc1` (stereo not drawn) [S(-)-Atenolol] was tested, and the H1.0 immunofluorescence intensity was 92.2 (inactive). In the case of `O=C(Nc1cccc(C(=O)Nc2ccc(S(=O)(=O)[O-])c3cc(S(=O)(=O)[O-])cc(S(=O)(=O)[O-])c23)c1)Nc1cccc(C(=O)Nc2ccc(S(=O)(=O)[O-])c3cc(S(=O)(=O)[O-])cc(S(=O)(=O)[O-])c23)c1.[Na+].[Na+].[Na+].[Na+].[Na+].[Na+]`, the H1.0 immunofluorescence intensity is reported as 93.4 (inactive).
